Hit rate of the full screen: of about 330,000 compounds, about 4,900 (1.5%) were called active. The sample holds actives, similar compounds and a random draw of the others, so the mix is not that of the screen. Unmarked numbers belong to inactive results.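 How the source made its calls: active means inhibition above the mean inhibition across the screen plus 3 SD (cut at about 25% in these data); inactive means the rest.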

Here are results for 92 molecules from PubChem BioAssay AID463082 (The Scripps Research Institute Molecular Screening Center, 2010).

Sequence of Platelet-activating factor acetylhydrolase (Homo sapiens) (Q13093 whole entry, looked up): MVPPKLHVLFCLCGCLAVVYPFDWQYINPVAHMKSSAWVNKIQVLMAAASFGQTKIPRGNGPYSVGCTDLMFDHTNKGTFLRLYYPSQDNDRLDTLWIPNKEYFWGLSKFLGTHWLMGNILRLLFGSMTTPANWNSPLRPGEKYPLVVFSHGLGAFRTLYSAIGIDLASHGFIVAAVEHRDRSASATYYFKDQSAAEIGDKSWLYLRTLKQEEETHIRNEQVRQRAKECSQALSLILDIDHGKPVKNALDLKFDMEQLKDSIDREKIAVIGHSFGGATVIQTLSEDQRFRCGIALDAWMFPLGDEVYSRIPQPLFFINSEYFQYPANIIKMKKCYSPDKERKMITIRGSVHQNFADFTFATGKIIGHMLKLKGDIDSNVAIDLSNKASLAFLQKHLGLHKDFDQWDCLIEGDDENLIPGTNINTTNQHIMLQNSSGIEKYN

This experiment has as its target Platelet-activating factor acetylhydrolase (Homo sapiens) (UniProt Q13093). Put plainly: inhibition of plasma PAF acetylhydrolase – biochemical, fluorescence polarization, human, primary screen (AID 463082).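 Further: inhibitors block binding of the rhodamine activity-based probe so polarization drops; 0% = enzyme with DMSO and 100% = wells lacking pPAFAH.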 The conditions noted are these: recombinant pPAFAH, FP-rhodamine probe fluorescence polarization; at 3.39 µM; active compounds read high.
Broadly, the inhibition is the change of the read-out against control, counted positive when it falls. On to `CCC1(CC)C(=O)C2=C3C1[C@H](C(=O)OC)C=C(C(=O)OC)C[C@H]3[C@H]1C(=O)N(Cc3ccccc3)C(=O)[C@H]1[C@H]2C` (some centres not stated), for which the inhibition was 9.48%.

Turning to `CCCN(CC(=O)Nc1ccccc1C)C(=O)c1ccc2[nH]c3c(c2c1)CC(C)CC3` (configuration not stated), the inhibition is 2.57%.

Take `CN(C)/C=N/c1cc(=O)n(C)c(=O)n1CC1CC1`: the inhibition was -0.49%.

For `Cn1nc(C(C)(C)C)c([N+](=O)[O-])c1C(N)=O`, the inhibition was -0.25%.

Turning to `O=C(NCc1ccccc1CN1CCCC1)c1cccc(S(=O)(=O)Nc2ccc(F)cc2)c1`, the inhibition is 31.6% (active).

`NC(=O)c1sc2nc3c(c(-c4ccccc4)c2c1N)CCC3`: the inhibition was 25.1% (active).

With `C=CCn1c(=S)[nH]c2nc3c(cc2c1=O)COC(C)(C)C3`, the inhibition was -1.93%.

For `O=C(OCC1OC(Oc2ccc(O)cc2)C(O)C(O)C1O)c1ccccc1` (configuration not stated), the inhibition is 3.51%.

Regarding `COc1cc(NS(=O)(=O)c2ccc(NC(C)=O)cc2)cc(OC)c1`, the inhibition is 2.89%.

For `COc1ccccc1C(=O)NC(=S)Nc1ccccc1N1CCCCC1`, the inhibition is 5.28%.

Regarding `COc1ccc(/C=C2\SC(=S)N(CCCC(=O)NC3CCCC3)C2=O)cc1OC`, the inhibition is -4.96%.

Take `Cc1cc(N2CCCC2)ccc1NC(=O)COc1ccc(Cl)cc1`: the inhibition was 27.4% (active).

Take `COc1ccc(-n2cc(-c3ccccc3)c3c(=S)nc[nH]c32)cc1`: the inhibition is 16.5%.

In the case of `O=C(C1CCN(Cc2ccc(Cl)cc2)CC1)N1CCN(Cc2ccc3c(c2)OCO3)CC1`, the inhibition is 6.74%.

`CN(c1ccccc1)c1ccc(/C=c2\s/c(=C(/C#N)C(=O)C(C)(C)C)n(Cc3ccco3)c2=O)cc1`: the inhibition was -0.46%.

As for `Cc1cc(C(=O)N/N=C/c2ccc(O)c([N+](=O)[O-])c2)c(C)n1-c1ccc(F)cc1`, the inhibition is 33.4% (active).

For the molecule `N#CCc1c(C#N)c(N)nc(N2CCCC2)c1C#N`, the inhibition was -3.2%.

On to `CC(=O)Nc1cccc(/C(C)=N/NC(=O)c2c(-c3ccccc3Cl)noc2C)c1`, for which the inhibition was 5.03%.

For the molecule `Cc1ccc(NC(=O)c2csc3c2CCCC3)cc1`, the inhibition was 1.78%.

With `O=C(CN1CCN(c2cccc(Cl)c2)CC1)Nc1ccc(S(=O)(=O)N2CCOCC2)cc1`, the inhibition is 5.13%.

As for `CC(=O)Nc1ccc(S(=O)(=O)Nc2nc(-c3ccc(C(C)(C)C)cc3)cs2)cc1`, the inhibition was 25.1% (active).

With `c1ccc(C2CCC(N3CCC(N4CCCCC4)CC3)CC2)cc1` (configuration not stated), the inhibition was 4.58%.

For `CC(CC(=O)N1CCN(c2ccccc2)CC1)c1ccccc1` (configuration not stated), the inhibition is 0.04%.

On to `Cc1ccc2nc(-c3ccc(SCC(=O)Nc4cc(C)on4)nc3)[nH]c2c1`, for which the inhibition was -7.51%.

Regarding `CC(C)NS(=O)(=O)c1ccc(OCC(=O)NC2CCCCCC2)cc1`, the inhibition was 6.56%.

In the case of `O=C(COC(=O)c1ccc(F)cc1)Nc1ccc2c(c1)OCO2`, the inhibition is 9.5%.

On to `CC1(C)CC(=O)C/C(=N\NC(=O)c2cccs2)C1`, for which the inhibition was 1.45%.

For `COc1cccc(NS(=O)(=O)c2ccc3[nH]cc(C(=O)NCCCOC(C)C)c(=O)c3c2)c1`, the inhibition is 29% (active).

With `O=c1c2c(-c3ccccc3)ccnc2[nH]n1-c1ccccc1`, the inhibition was 16.9%.

On to `O=C(Nc1ccc(-c2ccc3nncn3n2)cc1)C1CCCCC1`, for which the inhibition was 3.72%.

As to `COCCOC(=O)c1sc(=S)n(CCOC)c1N`, the inhibition was 27.2% (active).

Regarding `COc1cccc(CNC(=O)CCC2CCCN(C(=O)c3ccc(F)c(Cl)c3)C2)c1` (configuration not stated), the inhibition was 42.8% (active).

On to `CSc1nnc(SCc2nc3sc(C(=O)O)c(C)c3c(=O)[nH]2)s1`, for which the inhibition was 49.9% (active).

Take `CCN1CC=C2C(C#N)=C(N)C(C#N)(C#N)[C@H](c3ccoc3)[C@H]2C1`: the inhibition was 25.2% (active).

Regarding `O=C(COC(=O)Cc1ccc(Br)cc1)Nc1c(F)c(F)c(F)c(F)c1F`, the inhibition is 32.9% (active).

As to `CCCCOc1ccc(NC(=O)[C@@H]2CCCN2C(=O)C2CCN(S(=O)(=O)c3ccc(C)cc3)CC2)cc1`, the inhibition was 11.9%.

For the molecule `CN(C)S(=O)(=O)c1cccc(NC(=S)N/N=C/C(=O)c2ccccc2)c1`, the inhibition was 12.9%.

As for `COc1ccccc1C(=O)N(Cc1ccc(C)o1)C1CCS(=O)(=O)C1` (configuration not stated), the inhibition is 0.97%.

Regarding `Cc1onc(C(=O)NN)c1-c1csc(COc2ccccc2)n1`, the inhibition is -3.91%.

Take `COc1ccc(NCc2nnc(SCc3ccccc3)n2-c2ccc(OC)cc2)cc1`: the inhibition was 2.01%.

Consider `O=C(CO/N=C/c1ccccc1O)NNC(=O)c1ccccc1Cl`, for which the inhibition was 0.6%.

Take `CN1C(=O)/C(=C/c2ccco2)SC1=Nc1cccc(C(=O)O)c1`: the inhibition is 25.1% (active).

`CSc1ccc(/C=C/C(=O)NC23CC4CC(CC(C4)C2)C3)cc1`: the inhibition is -0.12%.

In the case of `S=c1nccc(-c2cc(Cl)sc2Cl)[nH]1`, the inhibition is 4.56%.

Consider `Cc1cccc(NS(=O)(=O)c2ccc(C)c(C(N)=O)c2)c1`, for which the inhibition was 9.98%.

For `COCCCNC(=O)CC1C[C@H](C(=O)N2CCCCC2)[C@@]2(CCc3ccccc3)c3[nH]c4ccccc4c3CCN2C1=O` (some centres not stated), the inhibition is 1.17%.

Take `CCCCN1C(=O)/C(=C2/Sc3ccc(Cl)cc3N2CC)SC1=S`: the inhibition was 3.72%.

As to `CN(C)c1ccc(N/C=C/C(=O)C(F)(F)F)cc1`, the inhibition is 42.4% (active).

For the molecule `Cc1ccccc1OCC(=O)NNC(=O)c1cc(S(=O)(=O)N(C)C)ccc1N1CCCC1`, the inhibition was -0.66%.

On to `C=CCN(Cc1nc(-c2cc(OC)c3c(c2)OCO3)oc1C)C1CCS(=O)(=O)C1` (configuration not stated), for which the inhibition is 30.4% (active).

For `COC(=O)c1ccc(CNC(=O)c2ccc3oc(C(C)C)nc3c2)cc1`, the inhibition is -0.67%.

Consider `O=C(NCc1cccnc1)c1cn(-c2ccccc2)nc1-c1cccs1`, for which the inhibition is -4.38%.

With `Cc1cc(=O)oc2c1ccc1ccccc12`, the inhibition is 1.01%.

Take `O=C(Nc1ccc(-c2csc(Nc3cccc(C(F)(F)F)c3)n2)cc1)c1cccc(C(F)(F)F)c1`: the inhibition was 28.4% (active).

Turning to `COc1cc(OC)cc(C(=O)NNC(=O)Cc2cccs2)c1`, the inhibition is 19.8%.

With `Cc1nn(C(C)C(=O)N2CCOCC2)c(=O)c2nn(-c3ccccc3)c(C)c12` (configuration not stated), the inhibition is -0.47%.

Consider `COc1ccc(C(CNC(=O)c2cccc(S(=O)(=O)Nc3ccccc3Cl)c2)N2CCOCC2)cc1` (configuration not stated), for which the inhibition was -3.75%.

As to `COc1ccc(CC(=O)Nc2nc(-c3ccc(F)c(F)c3)cs2)cc1OC`, the inhibition is -1.93%.

On to `CC1c2nc3ccccc3n2C(CC(=O)NCCCN2CCOCC2)C(=O)N1Cc1ccccc1` (configuration not stated), for which the inhibition is 3.44%.

Take `C[C@H](NC(=O)c1ccccc1Cl)C(=O)OCCOc1cccc(Cl)c1`: the inhibition is 0.09%.

Turning to `COc1ccc(/C=C/C(=O)c2cc(Br)ccc(=O)c2O)cc1`, the inhibition was 40.7% (active).

Regarding `CN(CC(=O)Nc1ccc(OC(F)F)cc1)S(=O)(=O)/C=C/c1ccccc1`, the inhibition is 5.82%.

Take `Cc1ccccc1Nc1nnc(SCC(=O)c2cc3ccccc3o2)s1`: the inhibition is 2.17%.

For `CC(=O)Oc1c(C(=O)c2nnc(C)o2)c(=O)n(Cc2ccccc2)c2ccccc12`, the inhibition was 4.19%.

Take `CC1CCC(NC(=O)C2c3ccccc3C(=O)N2Cc2ccc3c(c2)OCO3)CC1` (configuration not stated): the inhibition is -0.02%.

For `COc1ccc(NC(=O)c2cc(-c3ccc(C)o3)nc3ccccc23)cc1`, the inhibition is 11.4%.

With `COc1ccc(CNc2cc(C)cc(C)c2)cc1OC`, the inhibition is 0.82%.

On to `CONc1nc2nonc2nc1NOC`, for which the inhibition is 4.61%.

As to `CC1CC1C(=O)OCC(=O)Nc1cccc(F)c1` (configuration not stated), the inhibition was 13.3%.

Turning to `Cc1cc(/C=C2\SC(=Nc3ccc(N4CCOCC4)cc3)N(C)C2=O)c(C)n1-c1cccnc1`, the inhibition is 2.99%.

On to `COc1ccc(NS(=O)(=O)c2ccc(O)c(C(=O)OCC(=O)NC3CCCCC3)c2)cc1`, for which the inhibition is 26.9% (active).

As to `Cc1cccc(-n2c(C)cc(/C=N\NC(=O)c3cccs3)c2C)c1`, the inhibition was 22%.

As to `CC(=O)Nc1ccccc1OC(=O)N1CCOCC1`, the inhibition is -0.96%.

As to `O=C(COC(=O)c1ccccc1F)Nc1cc(S(=O)(=O)N2CCOCC2)ccc1N1CCCC1`, the inhibition was 5.42%.

In the case of `CCCCCCSc1ccc([C@@H]2[C@@H]3C(=O)N(CC)C(=O)[C@@H]3[C@]3(C(=O)OC)CCCCN23)cc1OC`, the inhibition is 26.9% (active).

Regarding `O=C(N/N=C/c1cccnc1)c1cc2ccccc2cc1O`, the inhibition was 58% (active).

Regarding `O=C(Cc1ccc(Br)cc1)NCCc1ccccc1`, the inhibition was -2.54%.

For `O=C(Nc1ccc(F)cc1)N1CCCC(c2nc3c(nnn3Cc3ccccc3Cl)c(=O)[nH]2)C1` (configuration not stated), the inhibition is 1.47%.

As for `Cc1ccc(-c2nc(SCC(=O)Nc3ccccc3OC(F)F)c3c(C)c(C(=O)O)sc3n2)cc1`, the inhibition is 1.04%.

As for `CCCCCCCC(=O)OC(CN1CCCCCC1)CN1CCCC1=O` (configuration not stated), the inhibition was -5.64%.

In the case of `Cc1ccc(N=Cc2c(O)cc(C)oc2=O)c(C)c1`, the inhibition is -5.2%.

Turning to `O=[N+]([O-])c1ccccc1SNc1ccccn1`, the inhibition is 3.58%.

In the case of `CCOc1ccc(NS(=O)(=O)c2ccc(C(=O)NC3CCN(Cc4ccccc4)CC3)cc2)cc1`, the inhibition was 24.1%.

Take `Cn1ncc(N2CCN(S(=O)(=O)c3ccc(Br)cc3)CC2)c(Cl)c1=O`: the inhibition is -5.38%.

For the molecule `Cc1cc(/C=N/NC(=O)CC2(C)OCCO2)c(C)n1-c1ccc(Cl)c(Cl)c1`, the inhibition is 27.6% (active).

For `COc1ccc(-n2cnnc2SCC(=O)Nc2cccc(S(N)(=O)=O)c2)cc1`, the inhibition was 3.84%.

On to `N#Cc1ccccc1S(=O)(=O)N1CCN(C(=O)c2cc(-c3ccccc3)nn2-c2ccccc2)CC1`, for which the inhibition is 0.65%.

Consider `CSc1ccc(CNC(=O)c2ccc(NC(=O)C3=CSCCO3)cc2)cc1`, for which the inhibition is -5.55%.

Take `O=C(Nc1nnc(SCc2ccccc2Cl)s1)c1cccc([N+](=O)[O-])c1`: the inhibition is 22.8%.

Consider `O=C(CCCN1C(=O)/C(=C/c2ccccc2)SC1=S)Nc1ccc(O)cc1`, for which the inhibition is 3.48%.

For `O=[N+]([O-])C(=c1ccc2c(c1)N1C3=C(CCCC3)CC3CCCCC31N=2)[N+](=O)[O-]` (configuration not stated), the inhibition was 33.6% (active).

On to `CCOc1ccc(S(=O)(=O)NCCC(=O)NCC2CCCO2)cc1` (configuration not stated), for which the inhibition is -0.87%.
